# Reference: PubChem BioAssay (EPA / NIEHS)
# Inconclusive results are not listed. Activity calls are given as the source filed them. Rule for the calls: active = hit-call score of the fitted dose curve at least 0.9, where 1 is the maximum; inconclusive = response in the unintended direction; inactive = score below 0.9.
# Target: zebrafish Thyroid Hormone Receptor beta (TRb), thrb (gene 30607) (UniProt Q9PVE4)
# Assay: ATG_zfTRb_XSP2: Attagene TRANS-FACTORIAL Multi-Species (XSP1) HepG2 Assay for zebrafish Thyroid Hormone Receptor beta (TRb) (AID 2283836)
# Protocol: ATG_XSP2_multi-species_TRANS is a cell-based, multiplexed assay created by modifying the existing Attagene TRANS-FACTORIAL system to include a panel of nuclear receptors from some or all the following species: human (Homo sapiens), mouse (Mus musculus), frog (Xenopus laevis), zebrafish (Danio rerio), chicken (Gallus gallus), and turtle (Chrysemys picta). The ECOTOX-FACTORIAL format uses HepG2, a human liver cell line, with measurements taken at 24 hours after chemical dosing in a 24-well plate. Xsp2 included 3 nM 6-alpha-fluorotestosterone and 1.5 nM norgestrel to stimulate the androgen receptor.ATG_zfTRb_XSP2 is one of 29 assay components measured or calculated from the ATG_XSP2_multi-species_TRANS assay. It is designed to make measurements of mRNA induction, a form of inducible reporter, as detected with fluorescence intensity signals by Reverse transcription polymerase chain reaction (RT-PCR) and Capillary electrophoresis technology.The assay endpoint ATG_zfTRb_XSP2 was analyzed in the positive analysis fitting direction relative to DMSO as the negative control and baseline of activity. Using a type of inducible reporter, measures of mRNA for gain-of-signal activity can be used to understand the reporter gene at the transcription factor-level as they relate to the gene TR. Furthermore, this assay endpoint can be referred to as a primary readout, because this assay has produced multiple assay endpoints where this one serves a reporter gene function. To generalize the intended target to other relatable targets, this assay endpoint is annotated to the nuclear receptor intended target family, where the subfamily is non-steroidal.
# Human liver HepG2 cells are transiently transfected with multiple reporter transcription units (MRTUs) in 6-well plates using FuGene 6 reagent (Roche; 3 ml FuGene/1 mg DNA). The MRTU constructs are regulated by a cis-regulating element (promoter). […] A major difference between the CIS and TRANS system is that in CIS activities of endogenous TFs are measured, whereas the TRANS assay evaluates changes in activities of exogenous, chimeric NR-Gal4 proteins. […] At the end of 24 hour incubation, total RNA was isolated using TriZol reagent (Invitrogen). The isolated RNA is then reverse-transcribed using oligo(dT) primer and Mo-MLV reverse transcriptase (Invitrogen) with DNAse I (Ambion) treatment for 30 min. The one-tenth of the produced cDNA was amplified by PCR using Taq DNA polymerase (Invitrogen) and two reporter sequence-specific primers. The PCR products were fluorescently labeled by primer extension with 6-arboxyfluorescein (6-FAM) 5'-labeled reporter sequence-specific primer (2 min at 95 C, 20 s at 68 C and 10 min at 72 C) and these products were digested with 5U of HpaI (New England Biolabs) for 2h at 37 C. The fragments were purified using Qiaquick PCR columns (Qiagen), analyzed on an ABI 3130xL genetic analyzer (Applied Biosystems) with peak positions identified by using a set of X-rhodamine (ROX)-labeled MapMarker1000 molecular weight standards (BioVentures). The raw capillary electrophoresis data was processed using Attagraph software (Attagene).
# Chain of zebrafish Thyroid Hormone Receptor beta (TRb), thrb (gene 30607) (Q9PVE4 whole entry, looked up): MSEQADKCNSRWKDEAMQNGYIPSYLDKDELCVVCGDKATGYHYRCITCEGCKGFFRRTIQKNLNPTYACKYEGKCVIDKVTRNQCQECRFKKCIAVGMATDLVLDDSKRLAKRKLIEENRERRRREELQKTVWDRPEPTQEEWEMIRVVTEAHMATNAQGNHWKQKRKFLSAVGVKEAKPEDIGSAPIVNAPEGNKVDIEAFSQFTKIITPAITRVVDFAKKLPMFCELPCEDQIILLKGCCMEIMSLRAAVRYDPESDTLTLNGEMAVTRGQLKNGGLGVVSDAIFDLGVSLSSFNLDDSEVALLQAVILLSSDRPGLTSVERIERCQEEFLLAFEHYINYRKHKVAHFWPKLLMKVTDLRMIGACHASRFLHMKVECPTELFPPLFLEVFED
row,Compound,outcome
1,COc1ccc(C(c2ccc(OC)cc2)C(Cl)(Cl)Cl)cc1,inactive
2,COC(=O)N(OC)c1ccccc1COc1ccn(-c2ccc(Cl)cc2)n1,inactive
3,CCCCOC(=O)c1ccccc1C(=O)OCCCC,inactive
4,C=CC1(C)OC(=O)N(c2cc(Cl)cc(Cl)c2)C1=O (configuration not stated),inactive
5,CCCCC(CC)COC(=O)c1ccccc1C(=O)OCC(CC)CCCC (configuration not stated),inactive
6,CCCN(CCC)c1c([N+](=O)[O-])cc(S(N)(=O)=O)cc1[N+](=O)[O-],inactive
7,COP(=S)(OC)Oc1nc(Cl)c(Cl)cc1Cl,inactive
8,CO/C=C(/C(=O)OC)c1ccccc1Oc1cc(Oc2ccccc2C#N)ncn1,inactive
9,OC(c1ccc(Cl)cc1)(c1cncnc1)c1ccccc1Cl (configuration not stated),inactive
10,C#CCOS(=O)OC1CCCCC1Oc1ccc(C(C)(C)C)cc1 (configuration not stated),inactive
11,CC(C)(C)c1ccc(CSc2cnn(C(C)(C)C)c(=O)c2Cl)cc1,inactive
12,CCOP(=S)(OCC)SCn1c(=O)oc2cc(Cl)ccc21,inactive
